V-ATPase pHluor: yeast V-ATPase proton transport regulation by pHLuorin | S. cerevisiae, pHLuorin cytosolic pH fluorescence | response, % at 10 µM | 0.37% of 350,000 active | AID 504577; in the data active means response mostly above about 7.3%, no sharp cut-off; inactive means mostly below about 5.4%; further: actives read high
Mot1-301 SUMO: blocks SUMOylation pathway, rescuing yeast Mot1-301 growth | 1% of 320,000 active | growth rescue, % at 18.8 µM | S. cerevisiae Mot1-301 growth rescue, ATP luminescence, 38.5C; percent above DMSO median, 100 means doubled | AID 2716;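 active means every valid replicate shows activation above 250% relative to neutral control wells; inactive means the rest, any valid replicate at or below 250%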;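 further: OY570 slx delta 5 strain wells were the positive control but not used for scaling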
AI-2 QS modul: Vibrio harveyi AI-2 quorum sensing modulation | Vibrio harveyi JMH597 AI-2 luminescence/OD600 ratio, 9 h; active compounds read low; strain lacks LuxN and CqsS sensors; 0 = neutral-control median | activity change, % at 7.5 µM | 0.4% of 300,000 active | AID 2094; in the data active means activity change below about -75%, passing the limit was not always enough;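 further: luminescence divided by OD600 gain over 9 h not by final OD600 alone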
ATG4B inhibitor: inhibitors of human ATG4B cysteine protease; Q9Y4P1; ATG4B cleavage of LC3-PLA2, NBD-HPC fluorescence, 1 h; inhibition, % at 8.33 µM; 0.51% of 340,000 active; AID 504462; in the data active means inhibition above about 40%
Target sequence (Q9Y4P1 whole entry, looked up): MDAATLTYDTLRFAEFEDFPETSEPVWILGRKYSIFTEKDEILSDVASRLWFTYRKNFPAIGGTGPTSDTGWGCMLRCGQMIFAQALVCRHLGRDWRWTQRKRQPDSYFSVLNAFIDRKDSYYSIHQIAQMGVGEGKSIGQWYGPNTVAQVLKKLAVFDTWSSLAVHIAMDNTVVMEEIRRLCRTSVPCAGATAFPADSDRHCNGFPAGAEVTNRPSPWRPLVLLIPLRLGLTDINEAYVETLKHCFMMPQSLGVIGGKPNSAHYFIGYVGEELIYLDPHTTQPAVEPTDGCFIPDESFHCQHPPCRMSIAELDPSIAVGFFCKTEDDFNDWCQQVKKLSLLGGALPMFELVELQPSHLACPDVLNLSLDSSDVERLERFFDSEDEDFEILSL
Efflux pump inh: blocks antifungal efflux pumps in multiplex yeast assay; S. cerevisiae Candida pump triplex, Nile Red efflux; inhibition, % at 10 µM; 0.44% of 330,000 active; AID 485275;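 active means plate passing quality check with inhibition over a set limit, or well fluorescence over plate mean plus 4 SD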;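 further: Nile Red retained in pooled yeast measured as flow cytometry median fluorescence; 0% = buffer negative control and 100% = Enniatin B positive control; higher means more Nile Red kept so more efflux inhibition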
Yeast Mot1 SUMO: inhibits SUMO pathway, affecting Mot1-301 yeast growth; S. cerevisiae Mot1-301 galactose growth, ATP luminescence, 24 h; -100 = growth of slx-deleted rescue strain; shares compounds with Mot1-301 SUMO; AID 493004; growth activity, percent, % at 42 µM; 2,300 tested, under 10 active;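 active means Signal drops as the depositor expects, and the fitted half-maximal dose is no more than ten times the top valid tested dose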;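 further: more negative values mean stronger growth rescue toward the control strain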
Starred values were filed as active, the others as inactive; nt = no result given; + = active, no number. An excerpt weighted towards active compounds, which were near 2.5% of everything screened.

SMILES	V-ATPase pHluor	Mot1-301 SUMO	AI-2 QS modul	ATG4B inhibitor	Efflux pump inh	Yeast Mot1 SUMO
COc1ccccc1/C=C/C(=O)N1CCc2cc(OC)c(OC)cc2C1C (configuration not stated)	-1	389*	26	-3	0	0
CCN(C(=O)COC(=O)c1c(-c2ccccc2)noc1C)c1c(N)n(Cc2ccccc2)c(=O)[nH]c1=O	1	413*	11	2	0	0
CCOC(=O)Cn1cc(C=O)c2ccccc21	4	0	18	2	0	nt
Cc1ccc(C2Nc3ccc4ccccc4c3C3=C2C(=O)CC(C)(C)C3)o1 (configuration not stated)	0	20	21	-9	0	nt
COC(=O)C1=C(C)N(Cc2ccccc2)C(=S)N[C@H]1c1cccc(F)c1	3	584*	6	2	0	1
CCCCNC(=O)c1onc(CSc2cccc3ccccc23)c1C(=O)O	-1	-4	18	-9	0	nt
Cc1ccc(C(=O)N/C(=C\c2cccs2)C(=O)NCc2ccncc2)cc1	0	612*	5	-7	0	1
COc1ccc(C(=O)NCCS(=O)(=O)N2CCCC2)cc1	-3	-3	11	1	0	nt
Cc1ccc2c(C(=O)CN3CCC(C(N)=O)CC3)c(C)[nH]c2c1	0	-7	15	nt	0	nt
COc1ccc([C@H]2CC(=O)C=C(c3cc(Cl)ccc3C)C2)cc1	2	8	nt	5	0	nt
Cn1c(CN2CCOCC2)nnc1SCC(N)=O	1	538*	21	4	0	1
N=C(N)SCc1ccccn1	1	-17	4	1	0	nt
Cc1c(C(=O)NCCCN2CCOCC2)oc2c1C1(CCC2)SCCS1	-2	-4	11	-2	0	nt
COc1cc(OC)cc(C(=O)NC(=S)Nc2ccc3[nH]c(=O)[nH]c3c2)c1	0	71	12	-4	0	nt
COc1cc2c(cc1OC)CN(C(=O)Cc1c(F)cccc1Cl)CC2	0	475*	3	2	0	1
COc1ccc(CCn2c(-c3ccccc3)nc3c(c(=O)c4ccccc4n3C)c2=O)cc1	nt	-14	14	nt	0	nt
O=C(NCCN1CCOCC1)Nc1ccc(Cl)cc1Cl	-1	901*	-11	17	0	1
Cc1[nH]n(-c2ccccc2)c(=O)c1C(C[N+](=O)[O-])c1ccc(Br)cc1 (configuration not stated)	6	524*	48	7	0	-1
c1ccc(C(c2ccccc2)N2CCN(C(c3ccccn3)c3nnnn3C3CCCC3)CC2)cc1 (configuration not stated)	0	+	20	-11	0	0
S=C(NCCN(C1CCCCC1)C1CCCC1)Nc1cccc(Cl)c1	-1	63	2	16	0	nt
O=C(COc1ncnc2ccccc12)Nc1ccc(Cl)c(S(=O)(=O)N2CCOCC2)c1	-4	384*	17	-10	0	0
COc1ccccc1C(=O)NNC(=O)c1ccc(NC(=O)C(C)C)cc1	-2	nt	18	-11	nt	nt
CN1C(=O)C(O)(CC(=O)/C=C/c2ccco2)c2cc(Br)ccc21 (configuration not stated)	2	5	11	-1	0	nt
COc1cc([N+](=O)[O-])cc(/C=N/NC(=O)c2cc(C)nc3ccccc23)c1O	4	758*	45	8	0	1
CCOC(=O)CN1NC2(CCC(C(C)(C)C)CC2)NC1=S (configuration not stated)	-6	500*	1	-3	0	0
SMILES	V-ATPase pHluor	Mot1-301 SUMO	AI-2 QS modul	ATG4B inhibitor	Efflux pump inh	Yeast Mot1 SUMO
Cc1sc2nc(SCC(=O)NCCOCCO)n(C)c(=O)c2c1C	0	983*	-2	-3	0	0
O=c1c2ccccc2ncn1-c1cccc(Cl)c1	-1	6	12	3	0	nt
Cc1ccc(NC(=O)/C=N/OCC(=O)NCc2ccccc2Cl)cc1	1	464*	14	12	0	0
O=C(/C=C/NNC(=O)c1ccc(Br)cc1)c1ccccc1	2	399*	1	-9	0	1
CCCCn1c(NC(=O)c2ccco2)c(S(=O)(=O)c2ccc(C)cc2)c2nc3ccccc3nc21	1	nt	-8	-3	nt	nt
COc1ccccc1NC(=S)N(Cc1ccco1)Cc1cc2cccc(C)c2[nH]c1=O	-1	387*	29	-5	0	0
Cc1ccc(C)c(OCCCC(=O)N2CCOCC2)c1	2	689*	5	-4	0	1
Cc1cc(NC(=O)c2ccccc2F)n(C(C)(C)C)n1	-2	+	51	-11	0	0
COC(=O)C[C@@H]1C[C@@H]2c3cc(NS(=O)(=O)c4ccc(F)cc4)ccc3O[C@@H]2[C@@H](CO)O1	-3	nt	nt	nt	nt	nt
NS(=O)(=O)c1cccc(NC(=O)c2cccnc2Oc2ccccc2)c1	4	936*	18	-5	0	0
C[C@H](CO)N1C[C@H](C)[C@@H](CN(C)C(=O)Nc2ccc(C(F)(F)F)cc2)Oc2ccc(NC(=O)CCC(F)(F)F)cc2C1=O	3	-4	nt	-18	0	nt
O=C1CSC(c2cn(-c3ccccc3)nc2-c2cccs2)N1CC1CCCO1 (configuration not stated)	2	12	5	-7	0	nt
CN(CCc1nc2ccc(Cl)cc2[nH]1)Cc1nc(CC2CC2)no1	-3	-18	19	-10	0	nt
[N-]=[N+]=CC(=O)C(c1ccccc1)(c1ccccc1)c1ccccc1	2	44	15	-11	0	nt
COc1ccc(OC)c(/C=C2\NC(=O)NC2=O)c1	0	0	21	-9	0	nt
CC1=C(C(=O)Nc2ccccc2)C(c2ccccc2[N+](=O)[O-])NC(=O)N1 (configuration not stated)	4	+	-7	1	0	-1
CC1=Nc2ccc(C)cc2N(Cc2ccccc2)C(=O)C1	-6	629*	28	1	0	0
O=C1CC(Cc2ccccc2)C(=O)N1Cc1ccco1 (configuration not stated)	0	-9	5	-3	0	nt
CCn1cc(C(=O)NCc2ccccn2)c(=O)c2cc(F)c(N3CCN(C)CC3)cc21	0	388*	8	-18	0	0
CS(=O)(=O)N(CC(=O)N1CCN(c2ccccc2F)CC1)C1CCCCC1	0	680*	5	12	0	0
CNC(=S)NNC(=O)c1sccc1OCc1ccc(Cl)cc1Cl	-3	nt	19	1	0	nt

Screens (PubChem BioAssay)
